Laboratory results as given in PubChem BioAssay (EPA / NIEHS).
The source made the active and inactive calls. Rule for the calls: active = hit-call score of the fitted dose curve at least 0.9, where 1 is the maximum; inactive = score below 0.9.

How the values were obtained:
Conditions in all cases: mRNA level, 48 h; actives raise or lower the signal
[1] = read-out: ABC Transporter (ABCB11), ABCB11 (gene 8647); test: LTEA_HepaRG_ABCB11: Life Technologies and Expression Analysis (LTEA) Assay for ABC Transporter (ABCB11) using HepaRG (AID 2283463)
Summary of the method: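 Using HepaRG cultures held in 0.5% DMSO, chemicals were tested at half-log dilutions from 100 uM for 48 h. Induction or suppression of ABCB11 mRNA, normalized to ACTB, GAPDH and POLR2A, was fitted bidirectionally against vehicle.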

[2] = read-out: ABC Transporter (ABCC2), ABCC2 (gene 1244); test: LTEA_HepaRG_ABCC2: Life Technologies and Expression Analysis (LTEA) Assay for ABC Transporter (ABCC2) using HepaRG (AID 2283464)
Summary of the method: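 HepaRG cells were plated 48 h, switched to serum-free induction medium, then exposed in duplicate for 48 h to 8 concentrations (top 100 uM, half-log steps, 0.5% DMSO). ABCC2 mRNA was measured by qRT-PCR normalized to ACTB/GAPDH/POLR2A; bidirectional fitting versus DMSO.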

[3] = read-out: Broad substrate specificity ATP-binding cassette transporter ABCG2 (Homo sapiens) (UniProt Q9UNQ0); test: LTEA_HepaRG_ABCG2: Life Technologies and Expression Analysis (LTEA) Assay for ABC Transporter (ABCG2) using HepaRG (AID 2283465)
Summary of the method: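 Gene expression of ABCG2 in HepaRG liver cells is quantified by qRT-PCR following 48 h exposure across an eight-point series topping at 100 uM. Values come from bidirectional fitting relative to DMSO vehicle.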

[4] = read-out: ATP-citrate lyase (ACLY), ACLY (gene 47); test: LTEA_HepaRG_ACLY: Life Technologies and Expression Analysis (LTEA) Assay for ATP-citrate lyase (ACLY) using HepaRG (AID 2283466)
Summary of the method: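 ACLY expression changes in human HepaRG liver cells are quantified by qRT-PCR after 48 h exposure to test chemicals (maximum 100 uM, half-log steps). Values are fitted in both directions relative to 0.5% DMSO vehicle.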

[5] = read-out: Peroxisomal acyl-coenzyme A oxidase 1 (ACOX1) gene, ACOX1 (gene 51); test: LTEA_HepaRG_ACOX1: Life Technologies and Expression Analysis (LTEA) Assay for Peroxisomal acyl-coenzyme A oxidase 1 (ACOX1) gene using HepaRG (AID 2283467)
Summary of the method: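 Human HepaRG hepatic cultures, 48 h treatment with test chemicals up to 100 uM. ACOX1 expression read by qRT-PCR relative to 0.5% DMSO vehicle.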

[6] = read-out: Alkaline Phosphatase, Placental (ALPP) gene, ALPP (gene 250); test: LTEA_HepaRG_ALPP: Life Technologies and Expression Analysis (LTEA) Assay for Alkaline Phosphatase, Placental (ALPP) gene using HepaRG (AID 2283468)
Summary of the method: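 Differentiated human HepaRG cells were plated and cultured 48 h, then exposed in duplicate for 48 h in serum-free induction medium to eight half-log concentrations from 100 uM in 0.5% DMSO. ALPP mRNA was measured by TaqMan qRT-PCR, normalized to ACTB, GAPDH, POLR2A.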

[7] = read-out: Bcl-2 (BAD) gene, BAD (gene 572); test: LTEA_HepaRG_BAD: Life Technologies and Expression Analysis (LTEA) Assay for Bcl-2 (BAD) gene using HepaRG (AID 2283469)
Summary of the method: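 Activity values reflect up- or down-regulation of BAD mRNA in human HepaRG hepatic cells treated 48 h in serum-free medium, with eight-point half-log dosing capped at 100 uM and 0.5% DMSO vehicle.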

[8] = read-out: Bcl-2 (BAX) gene, BAX (gene 581); test: LTEA_HepaRG_BAX: Life Technologies and Expression Analysis (LTEA) Assay for Bcl-2 (BAX) gene using HepaRG (AID 2283470)
Summary of the method: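 qRT-PCR read-out of BAX mRNA, normalized to three housekeeping genes, after 48 h chemical exposure of human HepaRG cells in serum-free induction medium; eight-point half-log series, top 100 uM, 0.5% DMSO vehicle; bidirectional fit versus DMSO.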

[9] = read-out: adenosine kinase (ADK) gene, ADK (gene 132); test: LTEA_HepaRG_ADK: Life Technologies and Expression Analysis (LTEA) Assay for adenosine kinase (ADK) gene using HepaRG (AID 2283471)
Summary of the method: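 Differentiated HepaRG cells dosed 48 h in serum-free induction medium, 0.5% DMSO vehicle, eight half-log concentrations from 100 uM, in duplicate. ADK mRNA by TaqMan qRT-PCR normalised to ACTB, GAPDH, POLR2A; bidirectional fit versus DMSO.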

[10] = read-out: Alpha-fetoprotein (AFP) gene, AFP (gene 174); test: LTEA_HepaRG_AFP: Life Technologies and Expression Analysis (LTEA) Assay for Alpha-fetoprotein (AFP) gene using HepaRG (AID 2283472)
Summary of the method: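 qRT-PCR (Fluidigm TaqMan) readout of AFP transcript, normalized to three housekeeping genes, fitted bidirectionally against 0.5% DMSO baseline. HepaRG cells received chemicals for 48 h in serum-free induction medium, top concentration 100 uM, half-log steps.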

[11] = read-out: BCL2L11 (gene 10018); test: LTEA_HepaRG_BCL2L11: Life Technologies and Expression Analysis (LTEA) Assay for Bcl-2 (BCL2L11) gene using HepaRG (AID 2283473)
Summary of the method: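 Differentiated human HepaRG cells in serum-free induction medium were exposed in duplicate for 48 h to eight concentrations (top 100 uM, half-log steps, 0.5% DMSO). BCL2L11 mRNA was quantified by TaqMan qRT-PCR, normalized to ACTB/GAPDH/POLR2A, bidirectional fit versus DMSO.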

[12] = read-out: Apolipoprotein A-V (APOA5) gene, APOA5 (gene 116519); test: LTEA_HepaRG_APOA5: Life Technologies and Expression Analysis (LTEA) Assay for Apolipoprotein A-V (APOA5) gene using HepaRG (AID 2283474)
Summary of the method: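 Differentiated human HepaRG cells were exposed in duplicate for 48 h to eight half-log concentrations from 100 uM in 0.5% DMSO. APOA5 mRNA was quantified by TaqMan qRT-PCR, normalized to ACTB, GAPDH and POLR2A, and fitted bidirectionally against DMSO.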

[13] = read-out: Bcl-2 (BID) gene, BID (gene 637); test: LTEA_HepaRG_BID: Life Technologies and Expression Analysis (LTEA) Assay for Bcl-2 (BID) gene using HepaRG (AID 2283476)
Summary of the method: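 HepaRG, 48 h exposure, 8-pt half-log series, top 100 uM, 0.5% DMSO vehicle, duplicates. Readout: BID mRNA by TaqMan qRT-PCR; housekeeping-normalized; bidirectional curve fit vs DMSO baseline.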

[14] = read-out: Caspase-3 (Homo sapiens) (UniProt P42574); test: LTEA_HepaRG_CASP3: Life Technologies and Expression Analysis (LTEA) Assay for cysteine-aspartic acid protease (CASP3) using HepaRG (AID 2283477)
Summary of the method: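 Differentiated human HepaRG cells in serum-free induction medium were exposed 48 h to 8-point half-log concentrations from 100 uM (0.5% DMSO vehicle). CASP3 mRNA was measured by qRT-PCR, normalised to ACTB, GAPDH and POLR2A, with bidirectional fitting against DMSO.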

[15] = read-out: Cytochrome P450 (CYP24A1), CYP24A1 (gene 1591); test: LTEA_HepaRG_CYP24A1: Life Technologies and Expression Analysis (LTEA) Assay for Cytochrome P450 (CYP24A1) using HepaRG (AID 2283478)
Summary of the method: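 Differentiated HepaRG cells, pre-cultured 48 h, were exposed in duplicate for 48 h in serum-free induction medium to 8 half-log concentrations (top 100 uM, 0.5% DMSO). CYP24A1 mRNA was quantified by TaqMan qRT-PCR, normalized to ACTB/GAPDH/POLR2A, fitted bidirectionally versus DMSO.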

[16] = read-out: Cytochrome P450 (CYP1A2), CYP1A2 (gene 1544); test: LTEA_HepaRG_CYP1A2: Life Technologies and Expression Analysis (LTEA) Assay for Cytochrome P450 (CYP1A2) using HepaRG (AID 2283479)
Summary of the method: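 Differentiated human HepaRG cells in serum-free induction medium were exposed in duplicate for 48 h to 8-point half-log concentrations up to 100 uM in 0.5% DMSO. CYP1A2 mRNA measured by qRT-PCR, normalized to ACTB, GAPDH, POLR2A; bidirectional fit vs DMSO.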

[17] = read-out: cysteine-aspartic acid protease (CASP8), CASP8 (gene 841); test: LTEA_HepaRG_CASP8: Life Technologies and Expression Analysis (LTEA) Assay for cysteine-aspartic acid protease (CASP8) using HepaRG (AID 2283480)
Summary of the method: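 Concentration-response in duplicate up to 100 uM (half-log steps, 0.5% DMSO) on differentiated HepaRG cultures for 48 h. Expression change of CASP8 mRNA is determined by TaqMan qRT-PCR with housekeeping-gene normalization.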

[18] = read-out: Cytochrome P450 (CYP2B6), CYP2B6 (gene 1555); test: LTEA_HepaRG_CYP2B6: Life Technologies and Expression Analysis (LTEA) Assay for Cytochrome P450 (CYP2B6) using HepaRG (AID 2283481)
Summary of the method: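 Differentiated HepaRG cells, serum-free induction medium, exposed 48 h in duplicate to 8-point half-log concentrations from 100 uM in 0.5% DMSO. CYP2B6 mRNA by qRT-PCR, normalized to ACTB, GAPDH, POLR2A; bidirectional fit versus DMSO.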

[19] = read-out: Apoptosis regulator Bcl-2 (Homo sapiens) (UniProt P10415); test: LTEA_HepaRG_BCL2: Life Technologies and Expression Analysis (LTEA) Assay for Bcl-2 gene using HepaRG (AID 2283475)
Summary of the method: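 qRT-PCR read-out (Fluidigm TaqMan) of BCL2 transcript, normalised to three housekeeping genes, after 48 h chemical exposure of HepaRG cells; 8-point half-log series, top 100 uM, 0.5% DMSO vehicle. Gain or loss of signal fitted relative to DMSO baseline.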

Sequence of Caspase-3 (Homo sapiens) (P42574 whole entry, looked up): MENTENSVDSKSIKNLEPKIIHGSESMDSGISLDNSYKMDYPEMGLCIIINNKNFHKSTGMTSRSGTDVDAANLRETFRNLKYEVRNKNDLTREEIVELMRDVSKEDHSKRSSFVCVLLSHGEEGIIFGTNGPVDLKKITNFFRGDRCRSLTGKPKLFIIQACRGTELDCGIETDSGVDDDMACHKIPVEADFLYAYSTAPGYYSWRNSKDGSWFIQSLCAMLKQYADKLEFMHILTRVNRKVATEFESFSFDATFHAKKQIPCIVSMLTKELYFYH
Sequence of Broad substrate specificity ATP-binding cassette transporter ABCG2 (Homo sapiens) (Q9UNQ0 whole entry, looked up): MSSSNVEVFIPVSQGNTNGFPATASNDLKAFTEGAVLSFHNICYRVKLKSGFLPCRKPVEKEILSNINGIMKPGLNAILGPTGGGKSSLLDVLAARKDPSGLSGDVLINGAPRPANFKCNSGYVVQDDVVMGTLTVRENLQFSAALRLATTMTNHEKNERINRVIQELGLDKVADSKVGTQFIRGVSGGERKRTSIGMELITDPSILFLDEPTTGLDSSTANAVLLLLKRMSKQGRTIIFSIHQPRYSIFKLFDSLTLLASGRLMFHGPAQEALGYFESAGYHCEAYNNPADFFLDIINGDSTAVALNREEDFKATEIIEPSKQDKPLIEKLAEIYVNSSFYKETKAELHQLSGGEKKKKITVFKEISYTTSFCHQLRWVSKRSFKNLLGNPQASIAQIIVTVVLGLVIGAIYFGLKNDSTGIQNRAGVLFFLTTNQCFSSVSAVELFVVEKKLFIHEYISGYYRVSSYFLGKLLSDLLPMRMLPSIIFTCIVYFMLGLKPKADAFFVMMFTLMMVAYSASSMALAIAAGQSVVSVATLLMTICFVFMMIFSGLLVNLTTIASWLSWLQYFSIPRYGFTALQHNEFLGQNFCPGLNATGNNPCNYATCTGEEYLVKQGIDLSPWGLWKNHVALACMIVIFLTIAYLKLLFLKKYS
Sequence of Apoptosis regulator Bcl-2 (Homo sapiens) (P10415 whole entry, looked up): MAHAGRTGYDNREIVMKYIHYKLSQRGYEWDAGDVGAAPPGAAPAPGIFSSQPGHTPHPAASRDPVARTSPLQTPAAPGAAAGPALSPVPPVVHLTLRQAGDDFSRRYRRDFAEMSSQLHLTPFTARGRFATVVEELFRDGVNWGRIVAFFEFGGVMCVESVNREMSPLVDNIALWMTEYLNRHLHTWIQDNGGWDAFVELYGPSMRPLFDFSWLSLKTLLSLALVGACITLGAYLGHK

C=C(C)[C@H]1Cc2c(ccc3c2O[C@@H]2COc4cc(OC)c(OC)cc4[C@@H]2C3=O)O1
AC50 [1]: 7.9 µM (active)
AC50 [2]: 15.2 µM (active)
AC50 [3]: 1.18 µM (active)
outcome [4]: inactive
AC50 [5]: 11.7 µM (active)
AC50 [6]: 0.384 µM (active)
outcome [7]: inactive
AC50 [8]: 6.55 µM (active)
outcome [9]: inactive
AC50 [10]: 0.985 µM (active)
AC50 [11]: 1.07 µM (active)
AC50 [12]: 12.9 µM (active)
outcome [13]: inactive
outcome [14]: inactive
outcome [15]: inactive
AC50 [16]: 0.679 µM (active)
outcome [17]: inactive
AC50 [18]: 0.5 µM (active)

CCC(=NOC/C=C/Cl)C1=C(O)CC(C2CCOCC2)CC1=O (stereo unspecified)
outcome [1]: inactive
outcome [2]: inactive
outcome [3]: inactive
outcome [4]: inactive
outcome [5]: inactive
outcome [6]: inactive
outcome [7]: inactive
outcome [8]: inactive
outcome [9]: inactive
outcome [10]: inactive
outcome [11]: inactive
outcome [12]: inactive
outcome [19]: inactive
outcome [13]: inactive
outcome [14]: inactive
outcome [15]: inactive
outcome [16]: inactive
outcome [17]: inactive
outcome [18]: inactive

CCCCSP(=O)(SCCCC)SCCCC
AC50 [1]: 73.9 µM (active)
outcome [2]: inactive
AC50 [3]: 50 µM (active)
outcome [4]: inactive
outcome [5]: inactive
outcome [6]: inactive
outcome [7]: inactive
outcome [8]: inactive
outcome [9]: inactive
AC50 [10]: 50 µM (active)
outcome [11]: inactive
outcome [12]: inactive
outcome [19]: inactive
outcome [13]: inactive
outcome [14]: inactive
outcome [15]: inactive
AC50 [16]: 13 µM (active)
outcome [17]: inactive
AC50 [18]: 12.5 µM (active)
